We go through 50 sequences from the supplement of paper PMC11417369.

Whole data set: some 25,000 sequences, median “ln(normalized median fluorescence intensity)” near 7.1, cut for the highest 2% near 10. Shown is part of a subset that was picked to be rich in the highest values.

For the assay, the system named is PfSIP2 AP2 domain 1 (GST-tagged). Kind of assay: gcPBM binding intensity (ln(normalized median fluorescence intensity)); higher = stronger DNA binding. Summed up:
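An Agilent 4 × 180k array of primer-extended double-stranded 36-bp intergenic genomic probes, with negative controls, was incubated for 1 h with GST-tagged P. falciparum DNA-binding domains expressed in E. coli. Alexa488 anti-GST antibody detected bound protein, scanned at 488 nm. Binding intensity is the highest Masliner-normalised natural-log median intensity across replicate spots of either probe orientation.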
Consider “CACCCGCACGTATTTGCACACATTGCCACGTAATTA [CACACA_site5786]”, for which the “gcPBM binding intensity (ln)” value amounted to 7.76. For “CACCAATTCATATGCACACACATCTGCATATTATAT [CACACA_site1773]”, the “gcPBM binding intensity (ln)” value was determined as 7.43.

For the sequence “TTTTTTTTTAAGCAAAGGAAATCAAAATAAAAATAT [CACACA_negctrl_site719]”, the “gcPBM binding intensity (ln)” value is 7.08. In the case of “AATTTTTTTTTTTTTTTTTTTTATATATGTGTGTGT [XGTACX_negctrl_site129]” it was 7.29. As for “TTGCAATAATGTTGCACACTAAATAGTCATATATAA [CACACA_site263]”, the “gcPBM binding intensity (ln)” value was determined as 7.31. As to “TGGGCACCCATATACACACACAAATACAATGATAAA [CACACA_site4762]”, the “gcPBM binding intensity (ln)” value is 8.64.

With “ATATAAATACGGTGTGCACACACATAATATATATAT [CACACA_site2271]”, the “gcPBM binding intensity (ln)” value worked out at 8.98. To “AAACAGAAGACATATACACACATACAAAAAAGTGCA [CACACA_site4699]” belongs 7.62. With “ATATATTATGGGTGTGCACACAATATTTATATGTTC [CACACA_site2270]”, the “gcPBM binding intensity (ln)” value is 8.64.

Take AGAATTAAAATAAAGGTGCATTTTTTTGTTTCATGT: the “gcPBM binding intensity (ln)” value came out at 11.

For “CATATAAATATTTGTGCACACAATTATTAATAATTA [CACACA_site3884]”, the “gcPBM binding intensity (ln)” value amounted to 9.35. Consider “TAATTCTAAATAAATGTACACACAAAAATAAATGTA [CACACA_site8509]”, for which the “gcPBM binding intensity (ln)” value is 7.02. Regarding “AATGTAGAAATGGGTGCACACACATATATAATATAT [CACACA_site8799]”, the “gcPBM binding intensity (ln)” value came to 11.7. For “AAAAAAAAAAAAAGTGCACACTTTTAATATAAATAT [CACACA_site3314]”, the “gcPBM binding intensity (ln)” value was 10.8. For the sequence “AAATTAAAGGCATAAAAGAAAATATTTAATAAAAAA [CACACA_negctrl_site1689]”, the “gcPBM binding intensity (ln)” value was determined as 6.57. In the case of “ACATAATAAAAATGACGTACAATTTTTTTTTTTCAT [XGTACX_site8340]”, the “gcPBM binding intensity (ln)” value was found to be 7.01. With “TACATAAACTTTATAACACACACTTATATATATATA [CACACA_site1106]”, the “gcPBM binding intensity (ln)” value amounted to 9.34. Regarding “TATATATGGGTAACCTTTTTTTTTTTTTTTCGAACA [CACACA_negctrl_site1303]”, the “gcPBM binding intensity (ln)” value was determined as 6.8. In the case of “TTTAAATACAGACATACACACATACACGCACATATA [CACACA_site6400]” it was 7.17.

For the sequence “TTTTGTCAACATTTTTATATTAGGTCTTGAACGATT [GTGCAC_negctrl_site72]”, the “gcPBM binding intensity (ln)” value came to 6.9. As for “ATCTAATATATATTCTGTACGTAATTAAAACCACAA [XGTACX_site3152]”, the “gcPBM binding intensity (ln)” value was found to be 7.54. For the sequence “TTGTATATTTTATGTACACACAATAAGTTAATATAA [CACACA_site4655]”, the “gcPBM binding intensity (ln)” value was 7.29. As for “AACCATTTTAAATATGCACACAGATGCACTAACACA [CACACA_site8565]”, the “gcPBM binding intensity (ln)” value amounted to 11. In the case of “TGTAGAAATGGGTGCACACACATATAAAATCTATAT [CACACA_site7224]”, the “gcPBM binding intensity (ln)” value was found to be 12.2. As for “ACACATAATATAAAGGTGCTATATTGTATTCATTTT [GTGCAC_site9457]”, the “gcPBM binding intensity (ln)” value was 8.36. On to “AAATGAATTTAACAATGTACACATATATTATAAATA [XGTACX_site1449]”, for which the “gcPBM binding intensity (ln)” value worked out at 7.13. To “TGTAGTCTGGAGAAACGTACATAGTATCTGGTAGCT [XGTACX_site2538]” belongs 6.84. In the case of TTAATTAATTTTTCAGTGCAAATAAAAAATATTTAA it was 7.78. With “AATGATATATTTAAATGTACACATGAAATATAATAT [XGTACX_site2678]”, the “gcPBM binding intensity (ln)” value was 7.06. As to “TCATTGAAAATTGTTGCACACATAATAATTAAATAT [CACACA_site8554]”, the “gcPBM binding intensity (ln)” value stood at 7.36. With “TAATATATAACGTGCACACACACATTTACGTATGAA [CACACA_site1832]”, the “gcPBM binding intensity (ln)” value came out at 9.88.

Consider ATTTCTTTTGTTATAGTGCATAATATTTATGTACGT, for which the “gcPBM binding intensity (ln)” value came to 8.59.

Take TAATAAATGTTATTAGTGCATAATAGATAATATATT: the “gcPBM binding intensity (ln)” value is 8.29. For the sequence “TTTTTTAAAAGAAAATAAAAAATAAGCATAATATGA [CACACA_negctrl_site1574]”, the “gcPBM binding intensity (ln)” value is 7.06. TAGGCCTTAAATCGTGTGCACTTTTTTTTTTTTTTT: the “gcPBM binding intensity (ln)” value was found to be 10.7. In the case of “TTCTTTTCTCTTTTAATCATATTATATAAATGAATA [CACACA_negctrl_site820]” it was 7.29.

For the sequence “TATAAATATACAAAGGTGCATAAAAAGTTATGTTTT [GTGCAC_site9832]”, the “gcPBM binding intensity (ln)” value was found to be 10.4. In the case of “ATTTTATATACAAAATGTACATATTTATTATATATG [XGTACX_site6732]”, the “gcPBM binding intensity (ln)” value was 6.99. For “TATTTCAAAATATGGGTGCAGTTCTTCATGATATAT [GTGCAC_site9658]”, the “gcPBM binding intensity (ln)” value worked out at 10.7. Consider “TTTTTTTTTTTTTCAAGTACATATATATATATATAA [XGTACX_site2098]”, for which the “gcPBM binding intensity (ln)” value worked out at 7.58. Take “ATAATTCCATAAAATAGACACACGAATGTATAATAT [CACACA_site477]”: the “gcPBM binding intensity (ln)” value is 7. For the sequence “ATATAATCTGAGTGCACACAAATAAATAAACATACA [CACACA_site422]”, the “gcPBM binding intensity (ln)” value was found to be 10.4. Regarding “TATGAATGGTTAAGTACACACATATTAAGATATGTA [CACACA_site5852]”, the “gcPBM binding intensity (ln)” value came to 6.99. In the case of “AACATACGACAATACGCACACATATAAGTACATATT [CACACA_site8584]”, the “gcPBM binding intensity (ln)” value amounted to 7.13.

In the case of “AAAAAAAAAAAAAAAAAAAAAAAAATATATAATTTA [CACACA_negctrl_site583]”, the “gcPBM binding intensity (ln)” value was 8.71. As to “AGATCATAATATTATACACACATTATGTATATGTAA [CACACA_site1490]”, the “gcPBM binding intensity (ln)” value stood at 6.84. In the case of “TGGGAAAAAATATATGCACACCCCCCAAAAAAAAAA [CACACA_site8696]” it was 10.8. For the sequence “TAATATTTATGTTAATGTACAAAAAAACAAAACAAA [XGTACX_site301]”, the “gcPBM binding intensity (ln)” value is 7.09. Consider “TTATTATTATAAAATTGTACTTGGTATATTAACATA [XGTACX_site5829]”, for which the “gcPBM binding intensity (ln)” value amounted to 6.98. In the case of TCGAATATCTTATAGGTGCATCATAAATACATATGT it was 10.8.
